{"source": "PubChem BioAssay (NCATS)", "note": "The source made the active and inactive calls. Calls come from the whole dose curve; as a rule, active = well fitted curve in the direction sought with a large enough effect; inconclusive = small, poorly fitted or top-dose-only effect, or another doubt; inactive = no such curve, though single readings can be large or run the other way.", "data": [{"test": "qHTS for compounds that reverse cellular toxicity of Amyloid beta (A-beta) peptide in yeast: LOPAC Validation Assay (AID 720559)", "settings": "yeast expressing A-beta; series mostly up to 46.1 µM; growth rescue, positive = activation: at the top concentration", "source_text": "The A-beta peptide is produced by the processing of the amyloid precursor protein (APP) by two proteases, beta and gamma secretases. […] A-beta42 is regarded as the most amyloidogenic form due to its hydrophobicity; however, precisely how A-beta42 induces neurotoxicity is unclear. To understand further this biology and its potential therapeutic implications for human neurodegenerative disease, a quantitative high-throughput screen for compounds that reverse the cellular toxicity of the A-beta peptide was developed.\nA yeast based screen was used because it recapitulates the salient feature of protein mis-folding disorder accurately. This cell-based phenotypic screen provides a significant, unbiased advantage by letting the compounds and models inform us which proteins or pathways are most relevant. The ideal chemical candidates would therefore have activity in both our primary yeast and secondary neuronal toxicity assays, as well as in mouse models. They will be valuable tools for dissecting diverse protein homeostasis pathologies and could potentially become the focus for future pre-clinical development. For this […] assay, inhibition of A-beta rescues the toxic effect in the yeast cell, resulting in increase of signals.\nNIH Chemical Genomics Center [NCGC]\nNIH Molecular Libraries Probe Centers Network [MLPCN]\nAssay Submitter (PI): Susan Lindquist, Whitehead Institute, Massachusetts Institute of Technology\n[1] Vassar R,et al (1999). Beta-secretase cleavage of Alzheimer's amyloid precursor protein by the transmembrane aspartic protease BACE. Science. 286: 735-741.\n[2] Yan R, et al (1999). Membrane-anchored aspartyl protease with Alzheimer's disease beta-secretase activity. Nature.\nTwo and a half microliter / well of yeast growth medium were dispensed in a 1536 assay plate. Compounds were pinned using the Kalypsys robotic system followed by addition of 2.5 uL / well yeast solution. The assay plates were incubated at 30 C. After 48 hr, the absorbance signal at 600 nm was obtained using the PerkinElmer ViewLux plate reader to assess yeast growth. The data was normalized to the positive control of an equimolar mixture of ferric chloride (FeCl3) and clioquinol and to the negative control DMSO.", "values": [{"smiles": "CN(C)C/C=C(/c1ccc(Br)cc1)c1cccnc1", "growth rescue, positive = activation": "-1.57% (inactive)"}, {"smiles": "CC(=O)OC(C)C[N+](C)(C)C", "note": "(stereo not given)", "growth rescue, positive = activation": "-4.26% (inactive)"}, {"smiles": "C[C@@H](O)[C@H]1C(=O)N2C(C(=O)O)=C(SCCN=CN)C[C@H]12", "growth rescue, positive = activation": "-1.16% (inactive)"}, {"smiles": "CCN(Cc1ccncc1)C(=O)C(CO)c1ccccc1", "note": "(stereo not given)", "growth rescue, positive = activation": "-6.77% (inactive)"}, {"smiles": "COc1cc2c(cc1OC)-c1cc(=Nc3c(C)cc(C)cc3C)n(C)c(=O)n1CC2", "growth rescue, positive = activation": "-3.11% (inactive)"}, {"smiles": "CCCCNc1c(C(=O)OCC)c(C)nc2c1cnn2CC", "growth rescue, positive = activation": "-8.56% (inactive)"}, {"smiles": "OCCN1CCN(CC/C=C2/c3ccccc3Sc3ccc(C(F)(F)F)cc32)CC1", "growth rescue, positive = activation": "-9.45% (inactive)"}, {"smiles": "OC(CCN1CCCCC1)(c1ccccc1)C1CCCCC1", "note": "(stereo not given)", "growth rescue, positive = activation": "-8.67% (inactive)"}, {"smiles": "CNCCC(Oc1ccccc1OC)c1ccccc1", "note": "(stereo not given)", "growth rescue, positive = activation": "-0.0727% (inactive)"}, {"smiles": "CCN(CC)CCCN(c1ccccc1)C1Cc2ccccc2C1", "growth rescue, positive = activation": "-9.13% (inactive)"}, {"smiles": "CCCC(C(=O)OCCN(CC)CC)(c1ccccc1)c1ccccc1", "growth rescue, positive = activation": "0.548% (inactive)"}, {"smiles": "CCc1c(C)[nH]c2c1C(=O)C(CN1CCOCC1)CC2", "note": "(stereo not given)", "growth rescue, positive = activation": "-1.48% (inactive)"}, {"smiles": "Nc1ncn([C@@H]2O[C@H](CO)[C@@H](O)[C@H]2O)c(=O)n1", "growth rescue, positive = activation": "-0.17% (inactive)"}, {"smiles": "CC(=O)Oc1cc(C(C)C)c(OCCN(C)C)cc1C", "growth rescue, positive = activation": "4.31% (inactive)"}, {"smiles": "CCOC(=O)c1cnc2c(cnn2CC)c1NN=C(C)C", "growth rescue, positive = activation": "-3.63% (inactive)"}, {"smiles": "CC(C)(Oc1ccc(CCNC(=O)c2ccc(Cl)cc2)cc1)C(=O)O", "growth rescue, positive = activation": "-10.9% (inactive)"}, {"smiles": "Cc1nc2sccn2c(=O)c1CCN1CCC(=C(c2ccc(F)cc2)c2ccc(F)cc2)CC1", "growth rescue, positive = activation": "2.57% (inactive)"}, {"smiles": "COc1ccc2c(c1OC)C(=O)O[C@@H]2[C@H]1c2c(cc3c(c2OC)OCO3)CCN1C", "growth rescue, positive = activation": "-0.332% (inactive)"}, {"smiles": "CC(C)NNC(=O)c1ccncc1", "growth rescue, positive = activation": "0.743% (inactive)"}, {"smiles": "OCCN1CCN(CCCN2c3ccccc3C=Cc3ccccc32)CC1", "growth rescue, positive = activation": "7.26% (inactive)"}, {"smiles": "CC(N=C(NC#N)Nc1ccncc1)C(C)(C)C", "note": "(stereo not given)", "growth rescue, positive = activation": "0.772% (inactive)"}, {"smiles": "COc1ccc([C@@H]2Sc3ccccc3N(CCN(C)C)C(=O)[C@@H]2OC(C)=O)cc1", "growth rescue, positive = activation": "-0.547% (inactive)"}, {"smiles": "COC(=O)[C@@H](N)Cc1ccc(O)c(O)c1", "growth rescue, positive = activation": "0.902% (inactive)"}, {"smiles": "Cc1nnc(SCC2=C(C(=O)O)N3C(=O)[C@@H](NC(=O)Cn4cnnn4)[C@H]3SC2)s1", "growth rescue, positive = activation": "7.38% (inactive)"}, {"smiles": "C[N+](C)(C)CCOC(=O)CCC(=O)OCC[N+](C)(C)C", "growth rescue, positive = activation": "-6.57% (inactive)"}, {"smiles": "CC(C)(C)NCC(O)c1cc(O)cc(O)c1", "note": "(stereo not given)", "growth rescue, positive = activation": "-0.52% (inactive)"}, {"smiles": "CN(C)C(=O)Oc1cccc([N+](C)(C)C)c1", "growth rescue, positive = activation": "-4.52% (inactive)"}, {"smiles": "CN(C)CCN(Cc1cccs1)c1ccccn1", "growth rescue, positive = activation": "1.87% (inactive)"}, {"smiles": "c1cc(CN2CCCCC2)cc(OCCCNc2nc3ccccc3s2)c1", "growth rescue, positive = activation": "-10.3% (inactive)"}, {"smiles": "CC(=O)OCC1=C(C(=O)O)N2C(=O)[C@@H](NC(=O)Cc3cccs3)[C@H]2SC1", "growth rescue, positive = activation": "6% (inactive)"}, {"smiles": "C[C@]12CCC(=O)C=C1CC[C@@H]1[C@@H]2CC[C@@]2(C)[C@H]1CC[C@]2(O)C(=O)CO", "growth rescue, positive = activation": "0.682% (inactive)"}, {"smiles": "CCc1cccc(N(C)C(N)=Nc2cccc3ccccc23)c1", "growth rescue, positive = activation": "2.52% (inactive)"}, {"smiles": "NC(=O)c1ncn([C@@H]2O[C@H](CO)[C@@H](O)[C@H]2O)c1O", "growth rescue, positive = activation": "-1.22% (inactive)"}, {"smiles": "CCCCNC(=O)NS(=O)(=O)c1ccc(C)cc1", "growth rescue, positive = activation": "6.03% (inactive)"}, {"smiles": "O=C(CCCN1CCC(O)(c2cccc(C(F)(F)F)c2)CC1)c1ccc(F)cc1", "growth rescue, positive = activation": "5.15% (inactive)"}, {"smiles": "CC(C(=O)O)c1ccc(CC2CCCC2=O)cc1", "note": "(stereo not given)", "growth rescue, positive = activation": "6.46% (inactive)"}, {"smiles": "CO[C@@]1(NC(=O)CSCC#N)C(=O)N2C(C(=O)O)=C(CSc3nnnn3C)CS[C@@H]21", "growth rescue, positive = activation": "2.69% (inactive)"}, {"smiles": "Cc1ccc(/C(=C\\CN2CCCC2)c2ccccn2)cc1", "growth rescue, positive = activation": "-8.33% (inactive)"}, {"smiles": "COc1ccc(CCN(C)CCCC(C#N)(c2cc(OC)c(OC)c(OC)c2)C(C)C)cc1OC", "note": "(stereo not given)", "growth rescue, positive = activation": "-2.46% (inactive)"}, {"smiles": "O=C1NCN(c2ccccc2)C12CCN(CCCC(c1ccc(F)cc1)c1ccc(F)cc1)CC2", "growth rescue, positive = activation": "4.33% (inactive)"}]}]}
